# Measurements published in the supplement of paper PMC10849652.
# Of roughly 7,900 targets only a part is listed; those with a hit were picked by preference. About 0.6% of all pairs of compound and target were hits.
# Compound: C/C(=N\NC(=O)C1=CC(=CC=C1)S(=O)(=O)N2CCOCC2)/C3=C(C=CC(=C3)Cl)O
# Test: log2 fold change, soluble protein after heating vs DMSO (PISA); higher = thermal stabilisation; K562 cells, 10 uM, 30 min; active = over 0.2 and 3.5 SD of the protein, either way, in both replicates (recomputed)
# In short: (§1)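 Thermal stability values are relative to control samples and come from duplicates. They are expressed as log2 fold changes. For measurement, K562 cells (2×10^6 cells/mL) received 10 μM compound for 30 min, and aliquots were heated for 3 min over 48°C-58°C, pooled, and extracted at 4°C in PBS with 0.5% NP-40. Soluble protein, the supernatant after 21,000xg for 90 min, was quantified by TMTpro 16plex LC-MS/MS with equalised channel sums.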
# Chain of UniProt Q08170 (Q08170 whole entry, looked up): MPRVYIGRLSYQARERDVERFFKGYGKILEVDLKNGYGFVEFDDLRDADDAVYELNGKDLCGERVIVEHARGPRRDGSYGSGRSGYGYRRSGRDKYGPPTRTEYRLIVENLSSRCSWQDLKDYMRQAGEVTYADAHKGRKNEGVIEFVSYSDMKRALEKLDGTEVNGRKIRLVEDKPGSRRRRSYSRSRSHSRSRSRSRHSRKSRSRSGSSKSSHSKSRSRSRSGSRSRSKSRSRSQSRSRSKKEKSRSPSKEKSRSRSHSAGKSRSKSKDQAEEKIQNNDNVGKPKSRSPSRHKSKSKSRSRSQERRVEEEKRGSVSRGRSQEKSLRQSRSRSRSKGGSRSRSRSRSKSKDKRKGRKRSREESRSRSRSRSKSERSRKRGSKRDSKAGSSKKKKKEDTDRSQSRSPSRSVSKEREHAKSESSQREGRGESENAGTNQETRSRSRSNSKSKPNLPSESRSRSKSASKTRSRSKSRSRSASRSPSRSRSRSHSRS
# Chain of UniProt Q8N357 (Q8N357 whole entry, looked up): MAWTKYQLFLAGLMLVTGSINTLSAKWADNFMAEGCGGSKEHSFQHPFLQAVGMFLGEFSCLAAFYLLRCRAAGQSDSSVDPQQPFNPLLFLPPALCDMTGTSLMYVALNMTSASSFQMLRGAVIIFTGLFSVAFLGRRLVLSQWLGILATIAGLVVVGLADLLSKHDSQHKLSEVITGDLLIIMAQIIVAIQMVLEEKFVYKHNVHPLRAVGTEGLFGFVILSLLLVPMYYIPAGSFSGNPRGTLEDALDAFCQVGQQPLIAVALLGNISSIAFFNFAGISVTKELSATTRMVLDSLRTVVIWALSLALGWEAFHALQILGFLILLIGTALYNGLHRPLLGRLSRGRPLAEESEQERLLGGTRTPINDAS
# Chain of UniProt Q13247 (Q13247 whole entry, looked up): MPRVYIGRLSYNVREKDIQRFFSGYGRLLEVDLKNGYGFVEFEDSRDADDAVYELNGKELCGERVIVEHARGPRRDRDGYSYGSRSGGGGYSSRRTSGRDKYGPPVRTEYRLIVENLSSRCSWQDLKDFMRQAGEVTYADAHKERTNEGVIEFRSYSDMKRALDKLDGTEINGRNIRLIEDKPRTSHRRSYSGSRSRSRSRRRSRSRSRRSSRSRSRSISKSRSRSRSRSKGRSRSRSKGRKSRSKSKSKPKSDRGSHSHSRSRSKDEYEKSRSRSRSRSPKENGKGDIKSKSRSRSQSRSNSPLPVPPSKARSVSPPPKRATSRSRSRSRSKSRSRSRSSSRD
# Chain of UniProt Q9Y5J6 (Q9Y5J6 whole entry, looked up): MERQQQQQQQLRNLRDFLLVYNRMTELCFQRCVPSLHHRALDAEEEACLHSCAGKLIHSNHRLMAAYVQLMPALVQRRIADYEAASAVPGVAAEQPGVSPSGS
# Chain of UniProt Q96BZ9 (Q96BZ9 whole entry, looked up): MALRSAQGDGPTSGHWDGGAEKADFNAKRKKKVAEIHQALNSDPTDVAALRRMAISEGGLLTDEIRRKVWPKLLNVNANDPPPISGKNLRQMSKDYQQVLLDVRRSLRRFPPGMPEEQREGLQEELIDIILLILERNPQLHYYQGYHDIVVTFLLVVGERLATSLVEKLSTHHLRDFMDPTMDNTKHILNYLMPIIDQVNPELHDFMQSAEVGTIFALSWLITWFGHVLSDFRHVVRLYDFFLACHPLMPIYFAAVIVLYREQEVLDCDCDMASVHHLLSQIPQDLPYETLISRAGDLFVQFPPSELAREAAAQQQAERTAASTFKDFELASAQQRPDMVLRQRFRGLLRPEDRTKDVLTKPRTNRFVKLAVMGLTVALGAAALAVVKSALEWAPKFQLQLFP
# Chain of UniProt Q6P1M0 (Q6P1M0 whole entry, looked up): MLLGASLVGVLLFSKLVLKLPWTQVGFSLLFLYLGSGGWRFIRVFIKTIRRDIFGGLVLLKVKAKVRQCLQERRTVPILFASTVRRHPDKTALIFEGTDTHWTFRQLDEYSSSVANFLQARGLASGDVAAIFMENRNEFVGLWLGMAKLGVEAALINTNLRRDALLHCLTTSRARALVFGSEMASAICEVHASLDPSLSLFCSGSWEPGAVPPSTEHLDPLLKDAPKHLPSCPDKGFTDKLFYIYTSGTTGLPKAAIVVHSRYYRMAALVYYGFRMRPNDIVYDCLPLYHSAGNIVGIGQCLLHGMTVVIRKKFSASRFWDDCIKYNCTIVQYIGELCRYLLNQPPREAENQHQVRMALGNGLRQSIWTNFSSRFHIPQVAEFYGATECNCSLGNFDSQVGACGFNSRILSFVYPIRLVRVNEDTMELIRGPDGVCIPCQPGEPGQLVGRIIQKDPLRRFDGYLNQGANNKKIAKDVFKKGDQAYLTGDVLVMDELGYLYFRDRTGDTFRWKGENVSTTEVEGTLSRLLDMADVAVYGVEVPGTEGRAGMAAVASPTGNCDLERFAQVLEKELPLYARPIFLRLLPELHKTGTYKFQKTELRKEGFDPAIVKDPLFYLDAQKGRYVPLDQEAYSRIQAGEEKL
# Chain of UniProt Q969X1 (Q969X1 whole entry, looked up): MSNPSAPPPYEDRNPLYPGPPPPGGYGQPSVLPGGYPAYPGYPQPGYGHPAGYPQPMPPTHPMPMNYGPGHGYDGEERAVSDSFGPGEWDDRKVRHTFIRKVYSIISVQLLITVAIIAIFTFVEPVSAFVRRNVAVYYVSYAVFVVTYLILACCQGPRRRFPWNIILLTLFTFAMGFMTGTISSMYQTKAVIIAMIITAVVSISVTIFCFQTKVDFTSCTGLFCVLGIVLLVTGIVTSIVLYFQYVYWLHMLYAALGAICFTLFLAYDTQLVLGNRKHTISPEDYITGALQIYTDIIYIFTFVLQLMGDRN
# Chain of UniProt P05455 (P05455 whole entry, looked up): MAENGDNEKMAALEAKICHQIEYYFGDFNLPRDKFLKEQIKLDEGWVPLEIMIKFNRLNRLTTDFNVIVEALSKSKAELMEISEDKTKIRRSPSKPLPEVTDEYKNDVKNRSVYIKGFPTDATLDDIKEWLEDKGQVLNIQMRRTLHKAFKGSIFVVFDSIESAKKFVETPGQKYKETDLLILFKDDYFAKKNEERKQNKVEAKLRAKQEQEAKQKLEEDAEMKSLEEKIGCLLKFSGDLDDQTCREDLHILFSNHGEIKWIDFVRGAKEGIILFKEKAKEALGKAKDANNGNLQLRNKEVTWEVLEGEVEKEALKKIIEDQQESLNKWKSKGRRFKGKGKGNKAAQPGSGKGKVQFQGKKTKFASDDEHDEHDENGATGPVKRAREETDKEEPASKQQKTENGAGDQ
# Chain of UniProt Q15582 (Q15582 whole entry, looked up): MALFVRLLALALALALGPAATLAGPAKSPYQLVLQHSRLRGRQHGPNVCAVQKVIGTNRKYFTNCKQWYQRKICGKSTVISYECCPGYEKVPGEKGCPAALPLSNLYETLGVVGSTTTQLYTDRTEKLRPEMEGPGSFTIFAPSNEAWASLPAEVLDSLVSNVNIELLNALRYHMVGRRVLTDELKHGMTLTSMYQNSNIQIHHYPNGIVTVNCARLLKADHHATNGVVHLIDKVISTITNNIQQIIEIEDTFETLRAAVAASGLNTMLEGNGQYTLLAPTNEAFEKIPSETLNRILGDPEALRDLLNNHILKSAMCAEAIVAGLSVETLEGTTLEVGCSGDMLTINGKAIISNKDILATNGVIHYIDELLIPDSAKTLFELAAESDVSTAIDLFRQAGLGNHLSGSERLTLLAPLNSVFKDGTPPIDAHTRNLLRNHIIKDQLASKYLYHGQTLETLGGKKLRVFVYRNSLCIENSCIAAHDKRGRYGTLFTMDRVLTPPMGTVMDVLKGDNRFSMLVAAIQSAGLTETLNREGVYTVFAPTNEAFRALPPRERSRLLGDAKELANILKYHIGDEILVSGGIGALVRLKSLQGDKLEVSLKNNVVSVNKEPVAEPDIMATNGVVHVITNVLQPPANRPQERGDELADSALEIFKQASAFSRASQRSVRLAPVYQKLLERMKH
# Chain of UniProt Q969S0 (Q969S0 whole entry, looked up): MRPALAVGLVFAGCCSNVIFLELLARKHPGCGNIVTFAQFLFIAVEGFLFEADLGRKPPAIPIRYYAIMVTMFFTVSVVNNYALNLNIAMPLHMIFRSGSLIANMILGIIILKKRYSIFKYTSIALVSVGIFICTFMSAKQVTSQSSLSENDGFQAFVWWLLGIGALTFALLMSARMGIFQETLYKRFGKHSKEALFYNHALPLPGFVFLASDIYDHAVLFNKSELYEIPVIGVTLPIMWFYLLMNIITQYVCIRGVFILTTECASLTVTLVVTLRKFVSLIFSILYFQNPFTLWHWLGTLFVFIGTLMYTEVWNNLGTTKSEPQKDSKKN
# Chain of UniProt Q969G3 (Q969G3 whole entry, looked up): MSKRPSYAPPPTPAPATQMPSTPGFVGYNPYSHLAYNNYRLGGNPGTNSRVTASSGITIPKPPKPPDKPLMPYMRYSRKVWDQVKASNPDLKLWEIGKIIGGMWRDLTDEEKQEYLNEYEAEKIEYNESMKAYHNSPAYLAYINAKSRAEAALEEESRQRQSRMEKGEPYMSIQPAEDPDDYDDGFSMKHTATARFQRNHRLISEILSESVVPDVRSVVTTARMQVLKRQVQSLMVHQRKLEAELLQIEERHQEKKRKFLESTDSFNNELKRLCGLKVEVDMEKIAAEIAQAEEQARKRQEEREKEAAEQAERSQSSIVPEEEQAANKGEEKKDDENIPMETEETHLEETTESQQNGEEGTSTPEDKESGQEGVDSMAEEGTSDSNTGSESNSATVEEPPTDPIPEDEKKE
# Chain of UniProt Q8N5G0 (Q8N5G0 whole entry, looked up): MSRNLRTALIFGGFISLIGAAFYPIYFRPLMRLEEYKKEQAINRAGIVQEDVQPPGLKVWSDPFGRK
# Chain of UniProt Q9Y5W9 (Q9Y5W9 whole entry, looked up): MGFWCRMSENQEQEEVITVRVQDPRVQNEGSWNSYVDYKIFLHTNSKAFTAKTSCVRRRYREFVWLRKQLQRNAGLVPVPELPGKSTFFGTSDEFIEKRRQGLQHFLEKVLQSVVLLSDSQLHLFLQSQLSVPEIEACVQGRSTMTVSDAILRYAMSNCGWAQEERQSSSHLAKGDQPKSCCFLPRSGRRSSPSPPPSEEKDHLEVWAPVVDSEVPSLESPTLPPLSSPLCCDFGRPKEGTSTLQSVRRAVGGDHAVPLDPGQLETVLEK
row,Target,log2 fold change
1,STK38 (UniProt Q15208),0.138 (inactive)
2,TBC1D24 (UniProt Q9ULP9),0.068 (inactive)
3,SMARCA4 (UniProt P51532),0.073 (inactive)
4,TAOK3 (UniProt Q9H2K8),0.08 (inactive)
5,SP100 isoform 4 (UniProt P23497),0.044 (inactive)
6,SLC35B4 (UniProt Q969S0),0.194 (inactive)
7,TBRG4 (UniProt Q969Z0),0.18 (inactive)
8,TIMM10B (UniProt Q9Y5J6),0.135 (inactive)
9,SMIM20 isoform 2 (UniProt Q8N5G0),-0.111 (inactive)
10,SPTBN4 (UniProt Q9H254),0 (inactive)
11,TGFBI (UniProt Q15582),-0.018 (inactive)
12,STARD3NL (UniProt O95772),-0.107 (inactive)
13,TJP1 (UniProt Q07157),0.072 (inactive)
14,TANGO6 (UniProt Q9C0B7),0.032 (inactive)
15,TANK (UniProt Q92844),-0.031 (inactive)
16,SRC isoform 2 (UniProt P12931),-0.034 (inactive)
17,SUOX (UniProt P51687),0.047 (inactive)
18,SNRNP40 (UniProt Q96DI7),-0.012 (inactive)
19,SNX11 (UniProt Q9Y5W9),-0.029 (inactive)

row,Target,log2 fold change
1,TIMM13 (UniProt Q9Y5L4),0 (inactive)
2,TATDN2 (UniProt Q93075),-0.062 (inactive)
3,SRSF9 (UniProt Q13242),-0.4 (inactive)
4,SLC35F6 (UniProt Q8N357),-0.078 (inactive)
5,SMCHD1 (UniProt A6NHR9),0.171 (inactive)
6,SP3 (UniProt Q02447),-0.028 (inactive)
7,TBC1D20 isoform 3 (UniProt Q96BZ9),0.195 (inactive)
8,SYK (UniProt P43405),0.144 (inactive)
9,TIMM29 (UniProt Q9BSF4),0.042 (inactive)
10,SMARCE1 (UniProt Q969G3),0.04 (inactive)
11,SRSF6 (UniProt Q13247),0.096 (inactive)
12,SRSF4 (UniProt Q08170),0.015 (inactive)
13,SULT1A1 (UniProt P50225),0.009 (inactive)
14,SLC27A4 (UniProt Q6P1M0),0.013 (inactive)
15,SSB (UniProt P05455),0.045 (inactive)
16,TLK2 isoform 2 (UniProt Q86UE8),0.008 (inactive)
17,TMBIM1 (UniProt Q969X1),-0.139 (inactive)
18,STK11IP (UniProt Q8N1F8),0.152 (inactive)

# Compound: C1=CC(=C(C=C1Cl)C2=NC3=NC=CN=C3C(=N2)NC4=CC=NC=C4)F
# Test: as above
# In short: as §1
row,Target,log2 fold change
1,STK38 (UniProt Q15208),0.029 (inactive)
2,TBC1D24 (UniProt Q9ULP9),0.059 (inactive)
3,SMARCA4 (UniProt P51532),0.032 (inactive)
4,TAOK3 (UniProt Q9H2K8),0.009 (inactive)
5,SP100 isoform 4 (UniProt P23497),0.037 (inactive)
6,SLC35B4 (UniProt Q969S0),-0.033 (inactive)
7,TBRG4 (UniProt Q969Z0),0.046 (inactive)
8,TIMM10B (UniProt Q9Y5J6),0.191 (inactive)
9,SMIM20 isoform 2 (UniProt Q8N5G0),0.427 (active)
10,SPTBN4 (UniProt Q9H254),-0.045 (inactive)
11,TGFBI (UniProt Q15582),0.054 (inactive)
12,STARD3NL (UniProt O95772),-0.004 (inactive)
13,TJP1 (UniProt Q07157),0.022 (inactive)
14,TANGO6 (UniProt Q9C0B7),-0.003 (inactive)
15,TANK (UniProt Q92844),0.101 (inactive)
16,SRC isoform 2 (UniProt P12931),-0.006 (inactive)
17,SUOX (UniProt P51687),0.046 (inactive)
18,SNRNP40 (UniProt Q96DI7),-0.111 (inactive)
19,SNX11 (UniProt Q9Y5W9),0.035 (inactive)

row,Target,log2 fold change
1,TIMM13 (UniProt Q9Y5L4),0.315 (inactive)
2,TATDN2 (UniProt Q93075),-0.016 (inactive)
3,SRSF9 (UniProt Q13242),-0.721 (active)
4,SLC35F6 (UniProt Q8N357),-0.008 (inactive)
5,SMCHD1 (UniProt A6NHR9),-0.272 (inactive)
6,SP3 (UniProt Q02447),0 (inactive)
7,TBC1D20 isoform 3 (UniProt Q96BZ9),0.094 (inactive)
8,SYK (UniProt P43405),-0.019 (inactive)
9,TIMM29 (UniProt Q9BSF4),0.049 (inactive)
10,SMARCE1 (UniProt Q969G3),0.017 (inactive)
11,SRSF6 (UniProt Q13247),-0.072 (inactive)
12,SRSF4 (UniProt Q08170),-0.325 (inactive)
13,SULT1A1 (UniProt P50225),0.109 (inactive)
14,SLC27A4 (UniProt Q6P1M0),-0.023 (inactive)
15,SSB (UniProt P05455),0.013 (inactive)
16,TLK2 isoform 2 (UniProt Q86UE8),0.04 (inactive)
17,TMBIM1 (UniProt Q969X1),0.122 (inactive)
18,STK11IP (UniProt Q8N1F8),-0.079 (inactive)
